Data published in PubChem BioAssay AID2314 (National Center for Advancing Translational Sciences (NCATS), 2010).
The campaign covered roughly 300,000 compounds. About 37,000 (12%) were called active. Rule as the data show it: active = max response mostly above about 13% (no sharp cut-off); inactive = mostly below about 14%. What follows is part of a selection rich in actives, with near analogues and random picks from the rest.

Assay: Cycloheximide Counterscreen for Small Molecule Inhibitors of Shiga Toxin; also: read at 38.3 µM for the half of the compounds with a filed dose; 0% is about no effect
Conditions: cell reporter, cycloheximide protein synthesis inhibition counterscreen; active compounds read high
With `Cc1ccccc1CN1C[C@@H]2C[C@@H](c3cn(C)nc3-c3ccccc3)N3CCC[C@@]23C1=O` the max response was -1.2% (inactive). In the case of `CCOC(=O)c1sc(=NC(=O)c2ccc(Br)cc2)n(C)c1C`, the max response is reported as 7.25% (inactive). With `O=C(Oc1ccc(-c2nc(-c3ccccn3)no2)cc1)c1ccccc1` the max response was 31% (active). For `O=C(CSc1ncccn1)NC(=O)NCc1ccccc1`, the max response was -1.54% (inactive). For `Cc1cccc(N2C(=O)NC(=O)/C(=C\c3cnn(-c4ccccc4)c3)C2=O)c1`, the max response was 25.1% (active). In the case of `CCOC(=O)N1CCN(Cc2nc(N)nc(Nc3ccc(C)cc3)n2)CC1`, the max response is reported as 5.78% (inactive). With `CCOc1cc(C(=S)N2CCOCC2)ccc1O` the max response was -1.42% (inactive). With `O=C(COc1ccc(-n2cnnn2)cc1)Nc1ccccc1Cl` the max response was 9.71% (inactive). With `Cc1cccnc1CC(C)NC(=O)c1cc(COc2cncc(Cl)c2)on1` (stereo unspecified) the max response was 32.7% (active). With `O=C(Oc1ccc(Br)cc1)c1cccnc1` the max response was 7.39% (inactive). For `COc1cc(C(=O)OCC(=O)NC(C)CCc2ccccc2)cc(OC)c1OC` (stereo unspecified), the max response was -8.18% (inactive). In the case of `COc1ccc(-c2nc3ccccc3c(=O)n2CCc2ccc(O)cc2)cc1`, the max response is reported as 17.7% (inactive). For `Cc1noc(C)c1-c1ccc2ncnc(NC(C)c3ccco3)c2c1` (stereo unspecified), the max response was 14.8% (inactive). In the case of `COc1cc(C(=O)N[C@@H](C)C(=O)NCc2ccco2)cc(OC)c1OC`, the max response is reported as -1.35% (inactive). In the case of `CNC(=O)c1ccc(NC(=O)c2cccc(C(F)(F)F)c2)cc1`, the max response is reported as 8.58% (inactive). With `CC(C)Nc1nnc(SCC(=O)/C=C2\N(C)c3ccccc3C2(C)C)s1` the max response was 5.97% (inactive). With `COc1ccc(/C=N/NC(=O)C2CC2)c(OC)c1OC` the max response was 3.25% (inactive). With `CC(=O)c1nn(-c2cccc(Br)c2)cc1C(=O)c1cccc2ccccc12` the max response was 4.07% (inactive). With `CSc1ccc(/C=N\NC(=O)CC(=O)NC(C)C)cc1` the max response was 1.43% (inactive). With `Cc1noc(C)c1CSc1nc2cc(S(=O)(=O)N3CCOCC3)ccc2o1` the max response was -1.38% (inactive). With `Cc1nc2ccc(NC(=O)C(F)(F)F)cc2o1` the max response was 1.37% (inactive). In the case of `CC(C)(C)c1ccc(C(=O)N2CCN(CCNC(=O)C(=O)Nc3ccc(F)cc3)CC2)cc1`, the max response is reported as 5.93% (inactive). With `Cc1cc(C)c2nc(NC(=O)C3CCCO3)sc2c1` (stereo unspecified) the max response was 44.3% (active). With `CCc1nnc(NC(=O)C2CC(=O)N(c3ccc4c(c3)OCCO4)C2)s1` (stereo unspecified) the max response was 6.49% (inactive). For `COc1ccc(-c2noc(-c3ccc(C)cc3)n2)cc1`, the max response was 39.5% (active). In the case of `COCCn1c(=O)[nH]c(=O)c2cc(C(=O)c3cc(OC)ccc3O)cnc21`, the max response is reported as -3.24% (inactive).
